Screening data from PubChem BioAssay.
CYP2C9 inhib: human CYP2C9 inhibition; CYP2C9 Supersomes, luciferin-H conversion, luminescence; 20% of 96,000 active; inhibition, % at 5 µM; P11712;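 active means blocking of liver enzyme CYP2C9 beyond about 50% at 5 µM, limit read from the data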
Measles CPE: protection of cells from measles virus; AID 841; Measles virus-infected cells, CPE protection, absorbance; 1.5% of 140,000 active; protection (pct of control), % at 4 µM; in the data active means protection mostly above about 24%, no sharp cut-off; inactive means mostly below about 26%
CYP2C19 activ: activators of human cytochrome P450 2C19; activation factor at 5 µM; AID 1025; recombinant CYP2C19, luciferin-H EGE luminescence; hits give high values; 0 = fully inhibited enzyme, 1 = untreated enzyme; P33261; 96,000 tested, under 10 active;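 active means activation factor of at least 2 at 5 µM in the primary screen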
Target sequence (P33261 whole entry, looked up): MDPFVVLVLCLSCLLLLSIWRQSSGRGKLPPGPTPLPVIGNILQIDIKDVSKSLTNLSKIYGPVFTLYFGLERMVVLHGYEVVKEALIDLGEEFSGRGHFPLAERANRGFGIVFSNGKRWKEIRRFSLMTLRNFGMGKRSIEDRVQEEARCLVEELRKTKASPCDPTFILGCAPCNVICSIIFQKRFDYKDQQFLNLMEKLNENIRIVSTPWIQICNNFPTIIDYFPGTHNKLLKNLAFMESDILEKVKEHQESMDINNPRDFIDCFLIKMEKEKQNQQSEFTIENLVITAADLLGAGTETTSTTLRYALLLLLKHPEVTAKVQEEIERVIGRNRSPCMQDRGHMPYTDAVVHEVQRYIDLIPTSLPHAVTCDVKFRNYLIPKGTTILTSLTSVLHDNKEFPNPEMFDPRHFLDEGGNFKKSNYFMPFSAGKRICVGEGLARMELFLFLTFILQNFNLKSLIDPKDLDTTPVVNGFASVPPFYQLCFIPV
CYP2C9 activ: CYP2C9 (human) activation; P11712; recombinant CYP2C9, luciferin-H conversion, luminescence; hits give high values; factor 1 = untreated enzyme, 0 = blocked; activation factor at 5 µM; 1.4% of 96,000 active; AID 1024;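 active means activation factor of 2 or more for CYP2C9 at a 5 µM dose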
CYP2C19 inhib: inhibitors of human CYP2C19 | P33261 | CYP2C19 Supersomes, luciferin-H EGE luminescence, 30 min | inhibition, % at 5 µM | 21% of 96,000 active | AID 778;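 active means CYP2C19 inhibition above a set limit at 5 µM in the primary screen, cut at about 50% in these data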
A number is an active result; 0 = inactive; - = not tested or not shown. In the library only some 22% were active in any assay of this set; here they are far more common.

SMILES	CYP2C9 inhib	Measles CPE	CYP2C19 activ	CYP2C9 activ	CYP2C19 inhib
Cc1cccc(-n2ncc3c(NCCCO)ncnc32)c1	64	0	0	0	0
Cc1cc(Cl)c(OCCN2C(=O)NC(C)(C)C2=O)c(Br)c1	0	0	0	0	97.6
CC(C)CCNC(=O)COc1ccc2c3c(c(=O)oc2c1)CCC3	0	0	0	0	0
CC(=O)Nc1ccc(S(=O)(=O)N(C)S(=O)(=O)c2ccc(F)cc2)cc1	0	0	0	0	52
CCN1CCN(C(=O)c2nn(-c3ccc(C)cc3)c(=O)c3c2c2ccccc2n3C)CC1	0	0	0	0	0
O=C(Cc1cn2ccsc2n1)NCc1ccccc1	0	0	0	0	0
CCCC(C)NS(=O)(=O)c1ccccc1 (configuration not stated)	54.1	0	0	0	85.9
CCCOC(=O)C1=C(C)NC2=C(C(=O)CCC2)C1c1cc(OC)ccc1OC (configuration not stated)	77.7	0	0	0	66.7
COC(=O)c1ccc(C)c(NC(=O)c2nn(C)c(=O)c3ccccc23)c1	0	0	0	0	0
Cc1nn(-c2ncc(C(F)(F)F)cc2Cl)c(=O)n1-c1ccccc1Cl	0	0	0	0	0
Cc1noc(C)c1S(=O)(=O)N(CCc1ccccc1)Cc1ccccc1	76.2	0	0	0	0
Cc1ccccc1NS(=O)(=O)c1ccc(OCC(=O)NCc2ccco2)cc1	61	0	0	0	0
Cn1c(=O)n(C)c2cc([N+](=O)[O-])c(N3CCN(S(=O)(=O)c4ccc(C(C)(C)C)cc4)CC3)cc21	62	0	0	0	0
CCCCn1c(SCC(=O)OCC)nnc1-c1ccoc1C	55.2	0	0	0	0
Nc1ncc(Br)cc1S(=O)(=O)NCCC(=O)N1CCN(c2ncccn2)CC1	0	0	0	0	59.6
Cc1ccc(-c2nnc(-c3ccc(Br)cc3)o2)o1	0	0	0	0	0
O=C(C1CCCN1S(=O)(=O)c1ccc(Cl)c(Cl)c1)N1CCCCC1 (configuration not stated)	0	0	0	2.6	0
Cc1[nH]n(-c2ccccc2)c(=O)c1S(=O)(=O)c1ccccc1	0	0	0	0	88.4
Cc1ccc(-n2c(C)c3c(C)nnc(C)c3c2C)cc1	0	-	0	0	57.6
C=CCn1c(C(c2ccccc2)c2ccccc2)n[nH]c1=S	-	0	-	-	-
O=C(CSc1nc(-c2ccncc2)nn1CC(=O)N1CCCCC1)NC1CCCC1	79	0	0	0	64
O=C(COc1ncnc2scc(-c3ccc(F)cc3)c12)NCc1ccco1	0	0	0	0	0
NS(=O)(=O)c1ccc(NC(=O)N2c3ccccc3Sc3ccccc32)cc1	0	0	0	0	0
CCOC(=O)c1ccc(NC(=O)CC2C(=O)N(c3ccc(F)cc3)C(=O)N2CCC(C)C)cc1 (configuration not stated)	0	0	0	0	54
COc1ccc(/C=N/NC(=S)Nc2ccccc2)cc1COc1ccccc1F	-	0	-	-	-
SMILES	CYP2C9 inhib	Measles CPE	CYP2C19 activ	CYP2C9 activ	CYP2C19 inhib
COCCNC(=O)c1ccc(NS(=O)(=O)c2cc(C)ccc2C)cc1	0	0	0	0	0
Cc1c(C(=O)Nc2ccccn2)oc2ccccc12	0	0	0	0	0
Clc1ccc(OCc2nc(-c3ccc(Br)o3)no2)cc1	0	0	0	0	0
CC(=O)Nc1ccc(Sc2ncnc3scc(-c4ccccc4)c23)cc1	-	0	-	-	-
CCC1CCCCN1CC(O)Cn1c2ccccc2n2c(=O)cc(C)c(C#N)c12 (configuration not stated)	-	0	-	-	-
COc1cccc(OC)c1OCCOc1ccccc1OC(C)C	0	0	0	0	82
CC(C)C(=O)Nc1ccc(C(=O)NN2C(=O)c3ccccc3C2=O)cc1	-	0	-	-	-
Cc1ccc(-n2c(SCC(=O)N3CCCC3)nc3c(c2=O)SCC3)cc1	0	0	0	0	0
COc1cccc(NC(=O)CSc2nc3ccccc3c(=O)n2CCCC(=O)N2CCCC2)c1	88	0	0	0	72
Cn1cc(SCC(=O)Nc2nccs2)c2ccccc21	0	0	0	0	64
CSc1ccccc1C(=O)N1CCOCC1	-	0	-	-	-
c1ccc(-c2ccccc2OCCn2cncn2)cc1	0	0	0	0	97
CCC(=O)Nc1cc(C(=O)OCC(=O)c2ccc(Cl)cc2Cl)ccc1C	0	0	0	0	0
O=S(=O)(Nc1ccc2c(c1)OCCO2)c1ccc(Br)s1	96	0	0	0	98
COc1ccc(/C=N/NC(=O)c2nc(Cl)c(Cl)c(N)c2Cl)cc1COc1ccccc1F	87	0	0	0	62
Cc1cc(C)c(S(=O)(=O)N2CCCCC2)c(C)c1N(C)S(=O)(=O)c1ccccc1	59	0	0	0	0
CCc1c(O)nc(SCC(=O)N2CCOCC2)n(-c2ccccc2)c1=O	0	0	0	0	0
C/C(NC1CCCC1)=C(/C#N)C(N)=O	0	0	0	0	0
COc1ccc2c(c1OC)C(=O)OC2CC(=O)c1ccc2c(c1)OCO2 (configuration not stated)	0	0	0	0	55.7
CCCCCCCCOC(=O)CCc1c(C)[nH]c(=S)[nH]c1=O	0	0	0	0	0
COc1cc(C(=O)NCC(=O)n2nc(C)cc2C)cc(OC)c1OC	0	0	0	0	0
COCc1cc(Sc2ccc(Cl)cc2)nc(-c2ccccc2)n1	0	0	0	0	0
Cc1c(NC(=O)C2CC=CCC2C(=O)O)c(=O)n(-c2ccccc2)n1C (configuration not stated)	0	0	0	0	0
Cc1ccc2cc(CN(Cc3ccc4c(c3)OCO4)Cc3nnnn3Cc3ccco3)c(=O)[nH]c2c1	84	0	0	0	80
CCCNC(=O)c1ccc2c(c1)C1C3CCC(C3)C1C(c1ccccc1)N2 (configuration not stated)	100.0	0	0	0	88.7
SMILES	CYP2C9 inhib	Measles CPE	CYP2C19 activ	CYP2C9 activ	CYP2C19 inhib
Cc1ccccc1SCC(=O)OCC(=O)Nc1sccc1C(N)=O	-	46	-	-	-
COc1ccc(NC(=O)CSc2nc3c(c(=O)n2-c2ccc(F)cc2)SCC3)c(OC)c1	79.6	0	0	0	73.1
Cc1cc(C)c2c(N)c(-c3nc4ccccc4[nH]3)sc2n1	57.4	0	0	0	52.2
Cc1ccc(C2C(C#N)=C(N)Oc3c2c(=O)n(C)c(=O)n3C)cc1 (configuration not stated)	56	0	0	0	0
NC(=O)CC[C@@H]1NC(=O)[C@H](CO)NC(=O)c2cc([N+](=O)[O-])cc(I)c2NCC[C@@H](C(N)=O)NC(=O)[C@H](Cc2ccc(O)cc2)NC1=O	-	0	-	-	-
CCOC(=O)CC(C#N)c1c[nH]c2ccccc12 (configuration not stated)	0	0	0	0	70
Cc1cccc(C)c1NC(=O)Cn1nc(-c2ccccc2)nc1-c1ccccc1	66	0	0	0	0
CCc1nc(SCC(=O)N2CC(=O)Nc3ccccc32)c2c(C)c(C)sc2n1	0	0	0	0	0
